Assay outcomes: PubChem, National Center for Advancing Translational Sciences (NCATS)
Pf growth 96h = Primary qHTS for delayed death inhibitors of the malarial parasite plastid, 96 hour incubation; Potency, µM (doses to about 28.7 µM), for inactives: top-dose activity change, negative = inhibition, usual class: inhibitors; P. falciparum luciferase reporter growth, 96 h; AID 504834, 2011; 320,000 tested, 6.9% active; further: potency means the concentration at half of the fitted maximal effect
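Luminescence readout: decreased luciferase signal marks inhibited growth of reporter-expressing P. falciparum in infected red cells (2% hematocrit, 0.05% parasitemia final), exposed to compound two generations (96 h, 37 C, 5% CO2).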
HCV inhibitor = qHTS Assay for Inhibitors of Hepatitis C Virus (HCV); Huh7.5.1 HCVcc-Cre infection, luciferase reporter, 44 h; Potency, µM (series often up to 41.8 µM), for inactives: at the highest dose activity change, negative = inhibition, hits mostly inhibitors; 340,000 tested, 3.4% active; AID 651820, 2012; further: potency means the concentration at half of the fitted maximal effect
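Antiviral activity was scored by luciferase reporter output from cells infected with HCVcc-Cre (~0.5 moi) in presence of compound, 44 h infection period, cells seeded 1,000/well 4 h prior.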
Pf growth 48h = Primary qHTS for delayed death inhibitors of the malarial parasite plastid, 48 hour incubation. AID 504832, 2011. 310,000 tested, 5.9% active. Potency, µM (titrated, usually from 28.7 µM), inactives show at the highest dose activity change, negative = inhibition, usual class: inhibitors. P. falciparum luciferase growth in erythrocytes, 48 h; further: potency means the concentration at half of the fitted maximal effect
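Parasite viability was followed by luminescence of a genomically integrated firefly luciferase. Cultures held 0.1% parasitemia at 2% hematocrit (final), incubated under 5% CO2 at 37 C.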
HCMV antiviral = qHTS Assay for inhibitors of the human cytomegalovirus (HCMV); activity change, negative = inhibition, % at 57.5 µM; HFF cells, HCMV-luciferase reporter, 72 h; stronger effect = lower value; 410,000 tested, 4.5% active; in the data active means activity change below about -60%; inconclusive means no clear call, values can overlap the other calls; inactive means above about -39%
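Luciferase read-out from HCMV-luciferase-infected HFFs (MOI 1 PFU/cell) 72 h post infection at 37C; compounds added after 16 h cell attachment; activity normalized between buffer-only basal and Salinomycin (10uM) inhibitor controls.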
* = called active by the depositor; ? = inconclusive; nt = no result shown; + = active, no number; ! = a repeat was not active; [ ] = another dose, or the depositor's remark. Most compounds without a hit are left out; they make up all but 13% or so of the library. Unless noted, the call rests on the fitted dose curve; in most records, active means well fitted inhibition curve with a large enough effect; inconclusive means small, poorly fitted or top-dose-only effect, or another doubt; inactive means no such curve, though single readings can be large or run the other way. On the % scale 0 is the no-effect control and ±100 the full control effect.

SMILES | Pf growth 96h | HCV inhibitor | Pf growth 48h | HCMV antiviral
CC(C)c1ccc(NC(=O)C(c2ccccc2)N2CCN(C(=O)c3ccco3)CC2)cc1 (configuration not stated) | ? | -7% | 9.3µM* | 50
COC(=O)[C@@]12C[C@@H](CC(=O)NCc3ccc(C)o3)C(=O)N(CCc3ccc(OC)c(OC)c3)C1=CCC(C)(C)C2 | nt | nt | nt | 5
Cc1scc(C(=O)N/N=C/c2ccc([N+](=O)[O-])o2)c1C | 1.7µM* | nt | 4.1µM* | -100*
CSc1ccc(CCNC(=O)CN2C(=O)c3cccnc3Oc3ccc(C)cc32)cc1 | 65% | ? | -27% | +!
COc1ccccc1CNc1ncnc2c1nnn2C | nt | nt | nt | -34
CCOc1ccccc1-n1c(SCC(N)=O)nnc1-c1cccnc1 | 12µM* | 13% | -6% | -12
COc1cccc(N2CCN(C(=O)c3cc4cc5cc(C)ccc5nc4s3)CC2)c1 | nt | nt | nt | 9
COc1ccc(N2CC(NC(=O)COc3ccccc3F)CC2=O)cc1OC (configuration not stated) | nt | nt | nt | 10
Cc1cc(C)c(S(=O)(=O)N2CCCC2=O)cc1N(C)S(C)(=O)=O | 28% | 17% | 24% | 5
Cc1cccc(CNC(=O)c2cnc3sc(N4CCCCCC4)nn3c2=O)c1 | nt | nt | nt | -2
COc1ccc(N(Cc2nnc3n2CCCCC3)C(=O)Nc2cccc(C)c2)cc1Cl | nt | nt | nt | -13
CN(Cc1ccccc1)C(=O)C1CCCN(Cc2ccc(Cl)cc2)C1 (configuration not stated) | -3% | 1.4µM* | -5% | -35
COc1ccccc1NC(=O)N1c2ccccc2Sc2ccccc21 | nt | nt | nt | 24
COc1ccc(/C=N/NC(=O)c2ccc(C)cc2)cc1CN1CCN(c2ccc(F)cc2)CC1 | -13% | ? | 14% | 13
Cc1[nH]c2ccccc2c1Cc1n[nH]c(=S)n1C | 5.2µM* | 21% | 15% | -14
Cc1ccc(-n2nc(CO)c(C(=O)NC(C)CCCc3ccccc3)n2)cc1 (configuration not stated) | nt | nt | nt | -17
CCC(C)NC(=O)c1cnn(-c2ccc(Cl)cc2)c1C1CCN(C(=O)OC(C)(C)C)CC1 (configuration not stated) | nt | nt | nt | -7
CCCCN1C(C(=O)c2ccccc2)=C(OC(=O)CC)c2ccccc2S1(=O)=O | nt | nt | nt | -107*
C=C1C(=O)O[C@@H]2[C@@H]1CC/C(C)=C\CC[C@@]1(C)O[C@H]21 | 9.5µM* | nt | ? | nt
O=C(CSc1nnc(-c2cccc(Cl)c2)o1)N1CCc2ccccc21 | nt | nt | nt | 9
O=C(O)c1cc(-c2ccc3c(c2)OCO3)nc2ccccc12 | 8.3µM* | 8% | nt | 59
COc1ccc(Cl)cc1S(=O)(=O)N1CCN(C(=O)COc2ccccc2)CC1 | 0% | -11% | -20% | -21
O=C(CSCc1ccc(F)cc1)Nc1ccc(F)cc1 | 6.6µM* | 10% | 1% | -16
C=CCn1c(=S)[nH]c2ccc(Br)cc2c1=O | nt | 11% | 0% | -61*
Cc1ccccc1-n1nc2c(c1NC(=O)c1c(-c3ccccc3Cl)noc1C)CSC2 | ? | -8% | 12µM* | 5
SMILES | Pf growth 96h | HCV inhibitor | Pf growth 48h | HCMV antiviral
COc1ccc(CNC(=O)CN(C(=O)c2csnn2)c2ccc(C(C)=O)cc2)cc1 | 0% | 11% | 10µM* | -12
O=C(Nc1cccc(OCc2cc(=O)n3c4c(sc3n2)CCCC4)c1)c1ccc(F)cc1 | nt | nt | nt | 1
Cc1nc(N)sc1-c1csc(Nc2ccc(Cl)cn2)n1 | 9% | 8.9µM* | -83% | -18
COc1ccc2c(c1)c1c(c(=O)n(-c3ccc(C)cc3)c(=O)n1CC(=O)N1CCCC1)n2C | nt | nt | nt | -14
CCOc1ccc(Br)cc1S(=O)(=O)Nc1ccc(C(=O)Nc2ccc(C)cc2)cc1 | ? | ? | -17% | -19
O=C(CSCc1nc2ccccc2[nH]1)N1CCN(c2ccc(F)cc2)CC1 | -27% | 13µM* | ? | -33
O=C(Oc1c(-c2ccccc2)oc2ccccc2c1=O)c1ccccc1 | ? | -30% | 7% | -82*
COc1cc(OC)c(NC(=O)N2CCCn3nc(C)cc32)cc1Cl | nt | nt | nt | -3
NC(=O)C(Cc1ccccc1)NS(=O)(=O)c1ccc(N2CCCC2=O)cc1 (configuration not stated) | 9.3µM* | -4% | -4% | -28
CCOc1cccc(OCCOCCN2CCCC2)c1 | 1% | -19% | 3% | 32
COc1ccccc1CNc1ncnc2c1cnn2-c1ccc(C)cc1 | nt | nt | nt | -28
O=C(c1ccc(F)c(S(=O)(=O)N2CCOCC2)c1)N1CCN(c2ccc(F)cc2)CC1 | 6.6µM* | 19% | ? | -65*
Cc1cccn(Cc2c(Cl)cccc2Cl)c1=O | nt | -16% | nt | 8
Cc1c(C(=O)NCc2ccccn2)sc2nc(-c3ccc(F)cc3)cn12 | ? | ? | ? | -16
CCCCN(Cc1cc2cc(OC)ccc2[nH]c1=O)S(=O)(=O)c1ccc(C)cc1 | 7% | 13µM* | ? | -70*
CCCCCn1c(CN2CCN(c3cccc(Cl)c3)CC2)nc2c1c(=O)[nH]c(=O)n2C | ? | -13% | 13µM* | -39
CCc1ccccc1NC(=S)NC1CC2CCCC(C1)N2Cc1cccs1 (configuration not stated) | 1.5µM* | ? | 8.3µM* | 15
O=C(c1ccc(C(F)(F)F)cc1)N1CCC(=O)N(C(COCc2ccc(C(F)(F)F)cc2)Cc2ccccc2)CC1 (configuration not stated) | 9.3µM* | -28% | ? | 1
Cc1cc(C)cc(-n2c(-c3ccccc3)c(C)n3c4c(=O)n(C)c(=O)n(C)c4nc23)c1 | nt | nt | nt | 0
Nc1nonc1-n1nnc(C(=O)N/N=C/c2cccc(Cl)c2Cl)c1CN1CCCC1 | 11% | ? | 2% | -61*
CN(C)c1ncc(C(=O)NCc2ccccc2Cl)cn1 | nt | nt | nt | -5
O=C(Cn1ccn(-c2ccc(F)c(F)c2)c(=O)c1=O)NCc1ccccc1 | nt | nt | nt | -12
Cc1cc(-c2ccccc2)nc2cc(C(=O)Nc3cc(C(F)(F)F)ccc3Cl)nn12 | nt | nt | nt | -30
CCOC(=O)c1c(C)oc2nc(C)nc(Nc3cc(C)cc(C)c3)c12 | nt | nt | nt | 5
Cc1cc(O)c2c(C)c(CC(=O)N3CCN(C(=O)C4COc5ccccc5O4)CC3)c(=O)oc2c1 (configuration not stated) | ? | ? | -7% | -22
O=C(CCCCCn1c(=S)[nH]c2ccc(N3CCOCC3)cc2c1=O)NCc1ccc2c(c1)OCO2 | 4%[5.75 µM] | ? | ? | 0
O=C(Nc1cc(Sc2ccccn2)cc([N+](=O)[O-])c1)c1cccc(F)c1 | 16% | ? | ? | -67*
O=C(Nc1ccn(-c2ccccc2)n1)c1ccc(Cl)cc1 | ? | 7.1µM* | 40% | -34
Cn1c(=O)[nH]c(=O)c2c1nc(CN1CCN(c3cccc(Cl)c3)CC1)n2CCc1ccccc1 | 1% | -2% | ? | ?
